Several values for one entry are separate records, joined by “and”; a condition that tells them apart may be missing. Equal entries are not always repeated. Results filed as inconclusive are left out. Activity calls are given as the source filed them. Rule for the calls, unless noted: active = hit-call score of the fitted dose curve at least 0.9, where 1 is the maximum; inconclusive = response in the unintended direction; inactive = score below 0.9.

zebrafish Thyroid Hormone Receptor beta (TRb), thrb (gene 30607), sequence (Q9PVE4 whole entry, looked up): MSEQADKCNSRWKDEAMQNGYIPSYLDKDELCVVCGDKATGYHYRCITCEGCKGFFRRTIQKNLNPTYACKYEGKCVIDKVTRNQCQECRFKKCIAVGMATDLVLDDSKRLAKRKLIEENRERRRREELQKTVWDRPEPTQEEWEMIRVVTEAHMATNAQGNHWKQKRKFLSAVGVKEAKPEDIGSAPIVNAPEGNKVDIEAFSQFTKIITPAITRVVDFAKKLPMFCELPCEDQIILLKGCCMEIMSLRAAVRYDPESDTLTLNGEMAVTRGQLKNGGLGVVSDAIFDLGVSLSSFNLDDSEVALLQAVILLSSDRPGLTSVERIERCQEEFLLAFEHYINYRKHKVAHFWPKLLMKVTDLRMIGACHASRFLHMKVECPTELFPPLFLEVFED

The first test has as its system zebrafish Peroxisome Proliferator-activated Receptor gamma (PPARg), gene 557037. Kind of test: ATG_zfPPARg_XSP2: Attagene TRANS-FACTORIAL Multi-Species (XSP2) HepG2 Assay for zebrafish Peroxisome Proliferator-activated Receptor gamma (PPARg) (AID 2283833).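 Note: reporter mRNA from a zebrafish PPARg GAL4 chimera measured by RT-PCR and capillary electrophoresis; actives increase reporter signal over DMSO so AC50 reflects activation.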 The gist of the method:
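Cell-based transactivation of a chimeric zebrafish PPARg-GAL4 receptor was assessed in transiently transfected HepG2 cells after 24 h of treatment. Reporter mRNA induction, detected fluorescently after RT-PCR, was analysed in the positive direction against DMSO.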
For the molecule `C#C[C@]1(O)CC[C@H]2[C@@H]3CCC4=CC(=O)CC[C@@H]4[C@H]3CC[C@@]21C`, the molecule was called inactive.

Turning to `O=C(O)Cc1cc(I)c(Oc2cc(I)c(O)c(I)c2)c(I)c1`, the result was inactive.

With `c1ccc2c(c1)ccc1ccccc12`, the outcome was inactive.

`CCCOC(=O)c1ccc(O)cc1`: the call was inactive.

Turning to `Cc1oc(-c2ccccc2)nc1CCOc1ccc(C[C@H](Nc2ccccc2C(=O)c2ccccc2)C(=O)O)cc1`, the molecule was called inactive.

Regarding `O=c1c(-c2ccc(O)cc2)coc2cc(O)ccc12`, the molecule was called inactive.

For the molecule `CCC(=C(c1ccc(O)cc1)c1ccc(OCCN(C)C)cc1)c1ccccc1`, the molecule was classed as inactive.

Test system in another test: not listed separately
Kind of test: ATG_M_61_XSP2: Attagene TRANS-FACTORIAL Multi-Species (XSP2) HepG2 Assay for M61 Transcription Factor (Internal Marker) (AID 2283835; active = hit-call score of the fitted dose curve at least 0.9, where 1 is the maximum; inactive = score below 0.9;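 note: active means a rise in signal above the DMSO baseline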). The gist of the method: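 Internal background marker, read as RT-PCR/capillary-electrophoresis reporter mRNA 24 h post-dose in transiently transfected HepG2 cells. Androgen receptor stimulated with 3 nM 6-alpha-fluorotestosterone plus 1.5 nM norgestrel; gain of signal versus DMSO analysed.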
As to `CC[C@H](c1ccc(O)cc1)[C@@H](CC)c1ccc(O)cc1`, the molecule was classed as inactive.

Consider `O=C(O)Cc1cc(I)c(Oc2cc(I)c(O)c(I)c2)c(I)c1`, for which the outcome was inactive.

Turning to `CCC(C)(C)C1CCC(O)CC1` (stereo not given), the molecule was called inactive.

Take `c1ccc2c(c1)ccc1ccccc12`: the molecule was called inactive.

For `CCCOC(=O)c1ccc(O)cc1`, the molecule was called inactive.

Consider `Cc1oc(-c2ccccc2)nc1CCOc1ccc(C[C@H](Nc2ccccc2C(=O)c2ccccc2)C(=O)O)cc1`, for which the molecule was classed as inactive.

For `O=c1c(-c2ccc(O)cc2)coc2cc(O)ccc12`, the call was inactive.

As to `CCC(=C(c1ccc(O)cc1)c1ccc(OCCN(C)C)cc1)c1ccccc1`, the molecule was called inactive.

The target of a further test is zebrafish Thyroid Hormone Receptor beta (TRb), thrb (gene 30607) (UniProt Q9PVE4). Kind of test: ATG_zfTRb_XSP2: Attagene TRANS-FACTORIAL Multi-Species (XSP1) HepG2 Assay for zebrafish Thyroid Hormone Receptor beta (TRb) (AID 2283836).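 For AC50: potency for induction of reporter signal above DMSO so agonist direction.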 The gist of the method:
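Multiplexed trans-activation in HepG2 cells, 24 h treatment, with reporter mRNA read by RT-PCR and capillary electrophoresis. Gain-of-signal against DMSO.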
As to `C#C[C@]1(O)CC[C@H]2[C@@H]3CCC4=CC(=O)CC[C@@H]4[C@H]3CC[C@@]21C`, the molecule was classed as inactive.

One may read the AC50 as the midpoint of the concentration-response curve, whichever way the signal moves. Regarding `Oc1cc2ccccc2c2ccccc12`, the AC50 is 33.4 µM (active).

As for `CC[C@H](c1ccc(O)cc1)[C@@H](CC)c1ccc(O)cc1`, the outcome was inactive.

Consider `O=C(O)Cc1cc(I)c(Oc2cc(I)c(O)c(I)c2)c(I)c1`, for which the AC50 is 45.5 nM (active) and 14.4 nM (active).

For `CCC(C)(C)C1CCC(O)CC1` (stereo not given), the molecule was called inactive.

Consider `c1ccc2c(c1)ccc1ccccc12`, for which the outcome was inactive.

Regarding `CCCOC(=O)c1ccc(O)cc1`, the outcome was inactive.

Regarding `Cc1oc(-c2ccccc2)nc1CCOc1ccc(C[C@H](Nc2ccccc2C(=O)c2ccccc2)C(=O)O)cc1`, the molecule was classed as inactive.

With `O=c1c(-c2ccc(O)cc2)coc2cc(O)ccc12`, the result was inactive.

Regarding `CCC(=C(c1ccc(O)cc1)c1ccc(OCCN(C)C)cc1)c1ccccc1`, the call was inactive.

Test system in the next test: not listed separately
Nature of the test: ATG_XTT_Cytotoxicity_XSP2: Cytotoxicity Assessment in the Attagene TRANS-FACTORIAL Multi-Species (XSP2) HepG2 Assay (AID 2283837). The gist of the method: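 XTT-based cell number read-out in human HepG2 liver cells carrying transfected reporter units, measured 24 h after chemical dosing. Activity is signal loss versus DMSO baseline.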
As to `Oc1cc2ccccc2c2ccccc12`, the AC50 is 15.7 µM (active).

On to `c1ccc2c(c1)ccc1ccccc12`, for which the call was inactive.

Consider `CCCOC(=O)c1ccc(O)cc1`, for which the molecule was called inactive.

With `O=c1c(-c2ccc(O)cc2)coc2cc(O)ccc12`, the outcome was inactive.

As to `CCC(=C(c1ccc(O)cc1)c1ccc(OCCN(C)C)cc1)c1ccccc1`, the AC50 is 32.1 µM (active).

The record behind these values is PubChem BioAssay (EPA / NIEHS).
